From PubChem BioAssay (NCI) come the findings set out here.

SMILES strings stand for the structures. Compounds without any hit were thinned out: in the full panel of roughly 83,000, 20% have a hit.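 Treatment: one concentration, 48 hours, 96-well format. Scoring: percent growth, with anything below 10 considered active.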 Values without a mark were called inactive. Activity calls are given as the source filed them.

The assay concerns COLO 205 colon. In words: NCI-60 one-dose screen, 48 h (100 = growth as untreated, 0 = no growth, -100 = all killed). The conditions noted are these: 10 µM unless noted. On the procedure: Cells are grown in 96 well plates and exposed to the test compound for 48 hours. Compounds are tested at a single concentration, which is 10^-5 M for most compounds. The reported endpoint is percent growth (GI% or GIPRCNT), where numbers from 0 - 100% represent growth inhibition, and numbers from -100% - 0 represent cell death. For example, a value of 40 represents 60% growth inhibition. A value of 0 means no net growth occurred over the course of the experiment. A value of -40 indicates 40% of cells at the beginning of the experiment died by the end of the experiment. A value of -100 means all cells are dead at the end of the experiment.
NCI-60 Human Tumor Cell Lines Screen was performed using the standard one-dose NCI protocol, which is described in more detail at https://dtp.cancer.gov/discovery_development/nci-60/default.htm.
Compounds with GIPRCNT values below 10 were considered active. Activity score was based on GIPRCNT using the following formula: […]
Score is 0 for GIPRCNT values of 100 or above, 50 for GIPRCNT values of 0, and 100 for GIPRCNT values of -100.
As for `O=S(=O)(O)c1cc(O)c2c(N=Nc3ccc(Nc4ccccc4)c4c(S(=O)(=O)O)cccc34)cc(S(=O)(=O)O)cc2c1`, the growth is 97.9%.

Consider `CCN(CC)CCCCCCNc1cc(OC)cc2cccnc12`, for which the growth was -68.9% (active).

Take `COc1cc(NCCN(CC(C)C)C2CCCC2)c2ncccc2c1`: the growth was 101%.

Regarding `COc1ccc(-c2ncc(-c3ccccc3)[nH]2)cc1OC`, the growth was 145%.

As for `O=C1c2ccccc2-c2c1c1c(NCCCO)nc3ccccc3c1n2Cc1ccccc1`, the growth was 62%.

On to `Cc1ccc(O)c(C(=O)O)c1`, for which the growth is 120%.

`CSc1nnc2c(=O)n(C)c(=O)n(C)c2n1`: the growth is 97.8%.

In the case of `O=C1CCCN1c1cccc2cccnc12`, the growth was 108%.

In the case of `COc1ccc(/C=C/C(=O)c2ccc(Nc3ncnc4ccccc34)cc2)cc1OC`, the growth was 109%.

`CC1(C)CC[C@]2(C(=O)NCC#CCN3CCOCC3)CC[C@]3(C)C(=CC[C@@H]4[C@@]5(C)Cc6c([nH]c7ccccc67)C(C)(C)[C@@H]5CC[C@]43C)[C@@H]2C1`: the growth is 30.5%.

In the case of `c1ccc(C2CC(c3cccc(Nc4ccncc4)c3)=NN2c2ccccc2)cc1` (stereo not given), the growth is -58% (active).

Regarding `COc1cc(NCC(O)CN(CC(C)C)C2CCCC2)c2ncccc2c1` (stereo not given), the growth is 97%.

Take `CN1CCN(CCCOc2ccc3ncnc(Nc4ccc(Oc5cccc(C(F)(F)F)c5)c(Cl)c4)c3c2)CC1`: the growth was -51.8% (active).

Regarding `Clc1ccc2c(c1)c(-c1ccccc1)nc1nncn12`, the growth was 115%.

In the case of `COc1cccc(/C=C2\COc3ccc(-c4ccccc4)cc3C2=O)c1`, the growth was -23.4% (active).

For `COc1cc(NCCCN(CC(C)C)CC(C)C)c2ncccc2c1`, the growth was 90.2%.

In the case of `N/C(=N\N=C\c1cc2ccccc2s1)N/N=C/c1cc2ccccc2s1`, the growth is 112%.

Take `FC(F)(F)c1cccc(Oc2ccc(Nc3ncnc4ccc(OCCCN5CCOCC5)cc34)cc2Cl)c1`: the growth is 47%.

As to `Cn1c(COC(=O)N2CCCCC2)nc2c(N3CCOCC3)nc(-c3ccccc3)nc21`, the growth is -60.2% (active).

Turning to `C=CCn1c(SCC(=O)Nc2ccc(C(=O)/C=C/c3cc(OC)c(OC)c(OC)c3)cc2)nnc1-c1cc(-c2ccc(S(C)(=O)=O)cc2)nc2ccccc12`, the growth is 111%.

Consider `CC(=O)[C@@H]1CC[C@]2(C(N)=O)CC[C@]3(C)[C@H](CC[C@@H]4[C@@]5(C)CCC(=O)C(C)(C)[C@@H]5CC[C@]43C)[C@@H]12`, for which the growth is 102%.

Regarding `Nc1nc(SN=Nc2ccc(S(N)(=O)=O)cc2)c2[nH]cnc2n1`, the growth is -30.6% (active).

Turning to `CCOC(=O)C1CC(=O)c2cc(OC)c(OC)cc2C1` (stereo not given), the growth is 127%.

Turning to `CC1(C)CN(c2cnc(C(=O)Nc3cc(F)cc4cccnc34)cn2)CCN1`, the growth is 19.7%.

Turning to `COc1ccc(OC)c(/C=C/[C@H]2O[C@@H](C)[C@H](O)[C@@H]2O)c1`, the growth is 111%.

For `C=C(C)[C@@H]1CC[C@]2(C(=O)NCCCN(CCC#N)CCC#N)CC[C@]3(C)[C@H](CC[C@@H]4[C@@]5(C)CCC(=O)C(C)(C)[C@@H]5CC[C@]43C)[C@@H]12`, the growth is 111%.

`CCN(CC)CCCC(C)Nc1c2c(nc3ccc(OC)cc13)CCCC2` (stereo not given): the growth is 100%.

For `CCCCCCCCCCCCCCCC(=O)OC[C@@]1(O)C[C@@]23CC[C@@H]4C(C)(C)CCC[C@@]4(C)[C@@H]2CC[C@H]1C3`, the growth was 112%.

Regarding `O=C(CNCCO)Nc1ccc2ncnc(Nc3ccc(OCc4cccc(F)c4)c(Cl)c3)c2c1`, the growth was 96%.

Turning to `c1ccc2c(-c3c4ccsc4cc4[nH]c5ccccc5c34)c[nH]c2c1`, the growth is 58.4%.

Regarding `COc1ccc(C2=C(c3ccccc3)c3ccc(OC(C)=O)cc3OC2(C)C)cc1`, the growth was 108%.

In the case of `CCc1c(Nc2ccc(C)cc2)nc(N)[nH]c1=O`, the growth was 108%.

Consider `C/C(=C(/c1ccccc1)c1ccc(OCC(O)CN2CCOCC2)cc1)c1ccccc1` (stereo not given), for which the growth is 69.4%.

For the molecule `CCCC1C(C(=O)OCC)=C(N)Oc2cc(O)ccc21` (stereo not given), the growth was 96.3%.

As to `COc1cc(CNC(=O)CCCCC[P+](c2ccccc2)(c2ccccc2)c2ccccc2)c(OC)c2c1OCO2`, the growth was 45.8%.

For the molecule `O=C(/C=C/c1ccc[nH]1)c1ccc(-n2ccc(C(F)(F)F)n2)cc1`, the growth was 122%.

With `C#CCn1cc(C=C2C(=O)NC(=S)NC2=O)c2cc(Cl)ccc21`, the growth is 33.2%.

`Cc1ccccc1CNc1ccc(N2CCOCC2)cc1`: the growth is 108%.

In the case of `COc1ccncc1C#Cc1cncc(C(=O)Nc2ccc(CN3CCN(C)CC3)c(C(F)(F)F)c2)c1`, the growth was 4.09% (active).

As to `COc1cc(CCNc2nc3cc(N)cc(N)c3nc2-c2ccccc2)cc(OC)c1`, the growth was -60.8% (active).
